Shown are actives, neighbours in structure and some others; about 12% of the full set was active somewhere.
m-calpain inh: inhibitors of pig calpain II, primary screen, biochemical, fluorogenic peptide substrate, 1536-well; inhibition, % at 16 µM; purified calpain II, 30 min; AID 1236, 2008; hit rate 0.37% among 220,000;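 active means inhibition above about 50%, limit read from the data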
ROMK mod: ROMK potassium channel modulators, primary screen, cell-based, thallium flux, MLSMR library | Tet-inducible ROMK, thallium flux fluorescence; actives lie on both sides | B-score at 10 µM | hit rate 2% among 130,000;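 active means signal ratio slope over the read window, or its plate-corrected B-score, at least 3 SD from the plate mean, either direction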;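 further: B-score of the F/F0 ratio slope over 7 to 12 s after thallium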
Target sequence (P48048 whole entry, looked up): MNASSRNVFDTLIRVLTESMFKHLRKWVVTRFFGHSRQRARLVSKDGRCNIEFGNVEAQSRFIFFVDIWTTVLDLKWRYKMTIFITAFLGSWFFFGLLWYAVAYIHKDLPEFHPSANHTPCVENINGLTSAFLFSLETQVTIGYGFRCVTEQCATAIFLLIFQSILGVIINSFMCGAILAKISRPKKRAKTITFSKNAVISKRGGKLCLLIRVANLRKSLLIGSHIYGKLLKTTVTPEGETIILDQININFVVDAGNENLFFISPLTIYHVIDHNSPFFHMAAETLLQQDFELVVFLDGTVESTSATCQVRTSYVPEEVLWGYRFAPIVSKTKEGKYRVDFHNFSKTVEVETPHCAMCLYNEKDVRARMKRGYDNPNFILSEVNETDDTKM
WT yeast gro inh: growth inhibition of WT strain, primary screen, mitochondrial fusion inhibitor project, WT and mutant strains, chemical genetic; mitochondrial fusion phenotypic screen; inhibition, % at 10 µM; hit rate 2.1% among 190,000; in the data active means inhibition above about 58%; tested in S. cerevisiae
KCC2 mod: KCC2 cotransporter modulators, thallium flux, primary screen, cell-based, HEK293 KCC2, FluoZin-2 fluorescence, MLSMR | KCC2 cells, thallium flux FluoZin-2 fluorescence | B-score of Tl+ flux slope (higher = more flux/activation; lower = inhibition) at 10 µM | hit rate 2.2% among 190,000 | AID 1456, 2008;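 active means thallium flux slope and its plate-corrected score both differing from the plate sample mean at a set confidence after two filtering rounds, in either direction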;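 further: slope of fluorescence scaled to starting intensity during 10 to 20 s after thallium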
L major viab: Leishmania major promastigote growth inhibition, primary screen; hit rate 9% among 200,000; Leishmania major promastigotes, resazurin fluorescence viability; inhibition, % at 10 µM; AID 1063, 2008; in the data active means inhibition above about 50%;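 further: promastigotes grown with compound for 44 hours at 28 °C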
ROMK hit retest: ROMK channel modulator hit retest, confirmation, cell-based, thallium flux, duplicate, resupplied hits. shares compounds with ROMK mod. fluorescence ratio; hits give low values. normalized thallium flux (F/F0 slope) at 10 µM. hit rate 54% among 3,000;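 active means Flux at 10 µM at least 3 SD below or above vehicle control mean in one or both replicates; inconclusive means no clear call, values can overlap the other calls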
Hits are given with their value; - = inactive; ? = inconclusive; . = no result shown.

SMILES | m-calpain inh | ROMK mod | WT yeast gro inh | KCC2 mod | L major viab | ROMK hit retest
CC1=C(C(=O)OC2CCCC2)C(c2coc3ccccc3c2=O)C2=C(CC(C)(C)CC2=O)N1 (centres undefined) | - | . | . | - | . | .
O=C(CN1C(=O)c2ccccc2S1(=O)=O)Nc1ccccc1C(=O)NCc1ccco1 | - | . | - | - | - | .
COC(=O)c1ccc(NC(=S)NNC(=O)c2ccccc2)cc1 | - | 0.935 | - | - | - | -
O=Cc1ccc(-c2cccc([N+](=O)[O-])c2)o1 | - | . | . | - | . | 0.101
C=CCOc1c(Br)cc(CNn2nnnc2N)cc1OCC | - | - | - | - | - | .
COc1ccc(-n2cccc2/C=C/[N+](=O)[O-])cc1 | - | -5.55 | 70.5 | - | 99.9 | 0.0412
COc1ccccc1Nc1nnc(C)c(=O)[nH]1 | - | 3 | - | . | - | -
COC(=O)/C=C1\SC(=NC(=O)c2ccc(C)cc2)NC1=O | - | -4.1 | - | - | - | 0.045
COc1ccc(-c2cc(C(F)(F)F)nc(S(C)(=O)=O)n2)cc1 | - | -4.2 | - | - | 100 | 0.055
O=C1N/C(=C\c2ccc(O)cc2)C(O)=C1C=NCc1ccccc1 | - | 2.1 | - | - | - | -
NC(=O)CSc1nnc(-c2cc3ccccc3o2)n1Cc1ccccc1 | - | . | - | - | - | .
C=CCOC(=O)C1=C[C@H](c2cn(C(C)=O)c3ccccc23)C[C@H](OCc2ccc(CO)cc2)O1 | - | . | - | - | - | .
Cc1nn(-c2ccccc2)c(Cl)c1C(=O)N(C)c1nc(-c2ccc(F)cc2)cs1 | - | - | - | - | - | .
CCC(=O)Nc1cccc(C2=NOC3(C2)C[C@H](C(N)=O)N(C(=O)CC#N)C3)c1 (some centres undefined) | - | . | . | - | . | .
CSc1ccccc1NC(=O)CN(C)CC(=O)Nc1ccccc1F | - | - | - | - | - | .
Cc1c(NC(=O)CN2c3cccc4cccc(c34)S2(=O)=O)c(=O)n(-c2ccccc2)n1C | - | . | - | - | - | .
CC(C)Sc1nc(-c2cccs2)nc2c1c(=O)n(C)c(=O)n2C | - | . | - | - | - | .
N=c1c2c(-c3ccccc3)c(-c3ccccc3)n(Cc3ccco3)c2ncn1CCCn1ccnc1 | - | -5.6 | - | - | 100 | 0.048
Cc1cccc(C2c3[nH]c4ccccc4c3CCN2C(=O)c2nn(C)c(=O)c3ccccc23)n1 (centres undefined) | - | -4 | - | - | - | 0.066
N=c1c2c(-c3ccccc3)c(-c3ccccc3)oc2ncn1CCCN1CCOCC1 | - | -3.8 | - | - | 87 | -
CC1=CC2=NC(=O)/C(=C\c3cccn3CCOc3ccccc3)C(=N)N2O1 | - | . | - | - | - | .
COc1cccc(NC(=S)N(CCN(C)C)Cc2cccs2)c1 | - | - | - | - | - | .
Cc1ccc(C(C(=O)NC2CCCCC2)N(Cc2ccco2)C(=O)Cc2c[nH]c3ccccc23)o1 (centres undefined) | - | . | 70.7 | . | - | ?
Cc1ccc(CN=Cc2[nH]c3ccc(Br)c(Cl)c3c2O)cc1 | - | -3.21 | 64.4 | - | - | 0.0454
COc1ccc(NC(=S)N2CCC(c3nc4ccccc4o3)CC2)c(OC)c1 | - | . | - | - | - | .
SMILES | m-calpain inh | ROMK mod | WT yeast gro inh | KCC2 mod | L major viab | ROMK hit retest
CCn1cc(C(=O)N2CCc3ccccc32)c(=O)c2cc(S(=O)(=O)N(C)C3CCCCC3)ccc21 | - | -2.8 | 83 | - | - | -
CCOC(=O)C1CCN(c2ccc([N+](=O)[O-])c(C(C)=O)c2)CC1 | - | -2.99 | - | - | - | -
CCc1ccc(-n2c(SCC(=O)Nc3cccc(S(=O)(=O)NC4=NCCCCC4)c3)nc3ccccc3c2=O)cc1 | - | -2.7 | - | - | - | ?
CCOC(=O)N1CCN(C(=O)CSc2ccc(-c3ccncc3)nn2)CC1 | - | - | - | - | - | .
C=CCN(CC=C)S(=O)(=O)c1ccc(NC(=S)NC(=O)/C=C/c2ccc(C)cc2)cc1 | - | 1.71 | - | - | - | -
CCN1CCN(CC(=O)N2CCCC(C(=O)c3ccc(Oc4ccccc4)cc3)C2)CC1 (centres undefined) | - | - | - | - | - | .
Cc1cc(C(=O)OCC(=O)NCc2ccco2)c(C)n1-c1ccc(F)cc1 | - | 5.13 | - | - | - | -
CC(=O)c1cccc(CN2CCCC(CCC(=O)NCc3ccc(C)o3)C2)c1 (centres undefined) | - | - | - | . | - | .
Nc1ccccc1CNc1nc(NCCO)nc2c1ncn2CCN1CCOCC1 | - | . | . | - | . | .
CCOC(=O)c1c(CSC(=N)N)n(-c2ccc(Br)cc2)c2cc(Br)c(OC(C)=O)cc12 | - | -5.2 | - | - | 88 | 0.045
Cc1ccc(-n2[nH]c(C)c(C=Nc3ccc(S(=O)(=O)Nc4nccs4)cc3)c2=O)cc1 | - | . | - | - | - | .
O=C(NNC(=O)c1cccs1)c1ccco1 | - | - | - | - | - | .

Assay outcomes: PubChem BioAssay, several laboratories
